The supplement of paper PMC7726561
The full ranking holds about 1,100 sequences; the median of “thermal melting temperature (Tm) of peptide-HLA complex” is about 58, and the lowest 2% start at about 42. Shown is part of a subset that was picked to be rich in the lowest values.

The sequences below were run against HLA-A*02:01 (assay: thermal melting temperature (Tm) of peptide-HLA complex; higher = more thermostable pHLA complex). Conditions: C1R-A*02:01.
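Further: lysates heated 10 min at 37–73 °C, complexes pulled down with pan-HLA I antibody, peptide signal by DIA-MS relative to 37 °C, Tm where half the complex is unfolded.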

Sequence	thermal melting temperature
VTTDIQVKV	47.3 °C
FLSELTQQL	59.5 °C
VLLGEVNIRL	55.2 °C
ILDAGGHNVTI	54.5 °C
KIFEMGPVFTL	52.7 °C
NLIPILKTV	56 °C
RLYQGINQL	55.9 °C
FLDHIIASV	61.4 °C
WLIEDGKVVTV	58.3 °C
ALERLLPQV	59.2 °C
LLRDGIELV	57.8 °C
ILLEHGADPNL	51.4 °C
SLLDGVVEKL	55.5 °C
AALEEADKMFL	53.3 °C
TLFPVRLLV	55.8 °C
YLDIKGLLDV	56 °C
SMGQLPHTV	41.4 °C
VLGRVNLV	45.9 °C

Sequence	thermal melting temperature
VLADQEVRL	58.4 °C
SLMDPNKFLLL	55.1 °C
LADETLLKV	55.2 °C
KLYQEVEIASV	61 °C
ALAPAPPQV	62.1 °C
QLQGYLRSV	57.7 °C
ALLSGLREA	62.6 °C
NIIELVHQV	57.1 °C
KVLEVTEEFGV	62.6 °C
GLLQINDKIAL	41.7 °C
ALLDRIVSV	64.2 °C
TLIDLPGITRV	56.9 °C
VLQGKLAEV	53.5 °C
HIADVSHFI	55.3 °C
SVTSEGIKAV	46 °C
AMSNLVPPVEL	53.7 °C
YIYDKDMEII	57.2 °C
SVAEGRALMSV	56.8 °C
